Screening data (PubChem)
USP28 inh: inhibitors of human USP28 deubiquitinase; Q96RU2; purified USP28, Ub-rhodamine cleavage fluorescence, 30 min; inhibition, % at 25 µM; 3% of 47,000 active; AID 1645857
UCHL1 block: inhibitors of human UCHL1 deubiquitinase. P09936. purified UCHL1, Ub-rhodamine cleavage fluorescence. inhibition, % at 20 µM. 0.2% of 47,000 active
USP7 inh: human USP7 deubiquitinase inhibition | purified USP7, Ub-rhodamine cleavage fluorescence | 0.3% of 47,000 active | inhibition, % at 20 µM | Q93009
OTUD3 inh: inhibitors of human OTUD3 deubiquitinase. 0.7% of 47,000 active. purified OTUD3, Ub-rhodamine fluorescence, 2 h. AID 1645858. inhibition, % at 25 µM. Q5T2D3
USP10 inh: inhibitors of human USP10 deubiquitinase; Q14694; purified USP10, Ub-rhodamine fluorescence, 60 min; inhibition, % at 20 µM; 1.1% of 47,000 active; AID 1645856
USP8 inh: inhibitors of human USP8 deubiquitinase | P40818 | purified USP8, Ub-rhodamine cleavage fluorescence, 30 min | inhibition, % at 20 µM | 4.2% of 47,000 active | AID 1645853
The depositor's hits bear a star. Only some compounds are listed: those with a hit (about 6.8% of all), similar ones and a draw of the others. Cut-off read from the data, not from the text of the source: active = inhibition above about 30%; inactive = the rest.

`CSc1ccc(CNCc2c(C(=O)O)n(Cc3ccccc3)c3cc(C)ccc23)cc1` gave USP28 inh 43.6*, UCHL1 block 8.4, USP7 inh -8.8, OTUD3 inh 14.2, USP10 inh 20.3 and USP8 inh 24.5.
Screening CS(=O)(=O)n1nc(NCc2ccc(F)cc2)nc1NCc1ccc(F)cc1 returned USP28 inh 4.3, UCHL1 block 2.1, USP7 inh -101.2, OTUD3 inh 33.5*, USP10 inh 2.6 and USP8 inh 5.7.
Screening O=C(c1ccc(-c2ccccc2F)o1)N1CCCC1 returned USP28 inh -6.9, UCHL1 block -2.1, USP7 inh -7.4, OTUD3 inh 0.1, USP10 inh 0.7 and USP8 inh 3.3.
O=C(CCCc1c[nH]c2ccccc12)Nc1ccccc1N1CCOCC1 was read as USP28 inh -4.9, UCHL1 block -0.5, USP7 inh -21.9, OTUD3 inh -9.0, USP10 inh 2.3 and USP8 inh -8.7.
`Cc1cccc(OC(C)c2nc(-c3cccnc3)no2)c1` (centres undefined) gave USP28 inh 15.4, UCHL1 block 2.3, USP7 inh -0.3, OTUD3 inh 12.5, USP10 inh 1.5 and USP8 inh 21.5.
`c1cncc(-c2nc(Nc3ccc4c(c3)OCCCO4)c3ccccc3n2)c1` gave USP28 inh 6.1, UCHL1 block -6.7, USP7 inh -1.3, OTUD3 inh -17.6, USP10 inh -5.3 and USP8 inh 0.9.
`Cc1cc(N)n(-c2nc3ccccc3s2)n1` gave USP28 inh 17.4, UCHL1 block -0.1, USP7 inh 1.3, OTUD3 inh 11.7, USP10 inh 0.4 and USP8 inh -121.7.
COc1ccc(S(=O)(=O)N2CCCCCC2)cc1C(=O)Nc1ccc2[nH]c(=O)[nH]c2c1 was read as USP28 inh 47.4*, UCHL1 block 6.6, USP7 inh 4.1, OTUD3 inh 25.4, USP10 inh 6.8 and USP8 inh 10.9.
Screening O=C(OCC(=O)N1CCOCC1)c1cc(-c2ccccc2)c(N2CCOCC2)s1 returned USP28 inh 9.4, UCHL1 block 2.3, USP7 inh -0.9, OTUD3 inh 8.9, USP10 inh -1.9 and USP8 inh 3.4.
`CCc1cccc(C)c1NC(=O)Cn1c(C(C)NC(=O)c2ccc(C)cc2)nc2ccccc21` (centres undefined) gave USP28 inh 40.3*, UCHL1 block 3.3, USP7 inh 11.6, OTUD3 inh 23.7, USP10 inh 44.5* and USP8 inh 75.1*.
For CCn1c(CNc2ccc(Cl)cc2)nnc1SCC(=O)Nc1ccccc1 the results were USP28 inh 63.7*, UCHL1 block 1.7, USP7 inh -21.7, OTUD3 inh 1.5, USP10 inh 5.1 and USP8 inh 2.4.
`CCc1ccc(-n2c(C)cc(/C=C3\C(=N)N4N=CSC4=NC3=O)c2C)cc1` gave USP28 inh -135.5, UCHL1 block 6.2, USP7 inh -179.8, OTUD3 inh -120.9, USP10 inh 40.1* and USP8 inh 62.0*.
O=C(Cn1c(=O)[nH]c2c(-c3ccccc3)c[nH]c2c1=O)N1CCCCCC1 was read as USP28 inh -23.2, UCHL1 block -5.1, USP7 inh 8.8, OTUD3 inh -44.3, USP10 inh 1.4 and USP8 inh 46.2*.
Screening Cc1c(S(=O)(=O)NC2CCCCCC2)cc(C(=O)N2CCCC2)n1C returned USP28 inh 12.3, UCHL1 block -0.1, USP7 inh -0.1, OTUD3 inh 4.9, USP10 inh 0.2 and USP8 inh 7.6.
Cc1nc2ccccc2c2oc(C(=O)Nc3ccc4c(c3)OCCO4)cc12 was read as USP28 inh 22.3, UCHL1 block 2.1, USP7 inh 9.8, OTUD3 inh 7.9, USP10 inh -3.2 and USP8 inh 52.2*.
O=C(CCCc1c[nH]c2ccccc12)Nc1ccc2c(c1)OCCO2 was read as USP28 inh 74.7*, UCHL1 block 3.0, USP7 inh -3.1, OTUD3 inh -14.3, USP10 inh 2.0 and USP8 inh 6.5.
For Cc1ccnc(NC(=O)c2cc(-c3cccnc3)n(-c3ccccc3)n2)c1 the results were USP28 inh -16.9, UCHL1 block 1.4, USP7 inh 0.4, OTUD3 inh -0.3, USP10 inh -1.9 and USP8 inh -14.2.
Cc1cc(=O)[nH]c(SCc2nc3ccccc3n2C)n1 was read as USP28 inh 6.3, UCHL1 block -4.5, USP7 inh -0.1, OTUD3 inh 3.9, USP10 inh 2.2 and USP8 inh -137.5.
COC(=O)c1ccc2c(c1)C(=O)c1ccccc1CO2 was read as USP28 inh 31.7*, UCHL1 block 4.1, USP7 inh 1.7, OTUD3 inh 14.5, USP10 inh 2.9 and USP8 inh 7.0.
Screening Cc1oc2ncn3nc(C(C)Oc4cccc5ccccc45)nc3c2c1C (centres undefined) returned USP28 inh -9.2, UCHL1 block -5.1, USP7 inh -12.9, OTUD3 inh -12.8, USP10 inh -10.6 and USP8 inh 77.7*.
Screening Cc1cccc(NC(=O)COc2cccc3ccc(N4CCC(C(N)=O)CC4)nc23)c1 returned USP28 inh 0.0, UCHL1 block -2.4, USP7 inh 1.3, OTUD3 inh -7.4, USP10 inh 10.6 and USP8 inh 60.6*.
Screening O=C(NCc1ccco1)c1nn(C23CC4CC(CC(C4)C2)C3)cc1[N+](=O)[O-] returned USP28 inh -7.0, UCHL1 block 0.0, USP7 inh -6.1, OTUD3 inh 10.0, USP10 inh 0.3 and USP8 inh -140.2.
Screening O=C(Nc1cccc([N+](=O)[O-])c1)Nc1ccc2snnc2c1 returned USP28 inh 6.3, UCHL1 block 68.2*, USP7 inh 83.7*, OTUD3 inh -0.8, USP10 inh 56.0* and USP8 inh 95.1*.
`O=C(Cn1c(=O)n(Cc2ccc(F)cc2)c(=O)c2ncccc21)N1CCCc2ccccc21` gave USP28 inh 13.4, UCHL1 block -1.1, USP7 inh -134.4, OTUD3 inh -10.4, USP10 inh -5.3 and USP8 inh 1.3.
`Cc1c(C)n(Cc2ccco2)c2ncnc(NCC(=O)O)c12` gave USP28 inh 3.2, UCHL1 block -5.2, USP7 inh -0.6, OTUD3 inh -3.8, USP10 inh -4.8 and USP8 inh -12.3.
For CCC(=O)Nc1cccnc1-c1ccc(C(=O)Nc2ccc(C)cc2)cc1 the results were USP28 inh 17.9, UCHL1 block -1.1, USP7 inh 0.9, OTUD3 inh -5.7, USP10 inh -1.0 and USP8 inh -17.6.
Screening Cc1ccccc1C(=O)Nc1ccc2cn(C)nc2c1 returned USP28 inh 21.8, UCHL1 block 1.9, USP7 inh 3.5, OTUD3 inh 5.1, USP10 inh 0.7 and USP8 inh 5.2.
Screening O=c1c(S(=O)(=O)N2CCCC2)cccn1Cc1ccccc1 returned USP28 inh -5.2, UCHL1 block -5.9, USP7 inh -10.1, OTUD3 inh 1.5, USP10 inh -1.6 and USP8 inh -1.4.
